# Calls of active or inactive are those of the source. Rule for the calls: active = hit-call score of the fitted dose curve at least 0.9, where 1 is the maximum; inactive = score below 0.9.
# Assays:
# Conditions in all cases: mRNA level, 48 h; actives raise or lower the signal
# [1] = read-out: Signal transducer and activator of transcription 3 (Homo sapiens) (UniProt P40763); experiment: LTEA_HepaRG_STAT3: Life Technologies and Expression Analysis (LTEA) Assay for Signal transducer and activator of transcription (STAT3) using HepaRG (AID 2283529)
# How it was run: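 Differentiated HepaRG cells, serum-free induction medium, dosed 48 h in duplicate, 8 half-log concentrations from 100 uM in 0.5% DMSO. STAT3 mRNA by qRT-PCR, normalised to ACTB, GAPDH, POLR2A; bidirectional fit versus DMSO.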
# [2] = read-out: solute carrier (SLCO1B1), SLCO1B1 (gene 10599); experiment: LTEA_HepaRG_SLCO1B1: Life Technologies and Expression Analysis (LTEA) Assay for solute carrier (SLCO1B1) using HepaRG (AID 2283530)
# How it was run: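 HepaRG, serum-free induction medium, 48 h dosing, 8-pt half-log from 100 uM, 0.5% DMSO vehicle, duplicates. Readout: SLCO1B1 mRNA, qRT-PCR, ACTB/GAPDH/POLR2A normalization; up or down fit vs DMSO.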
# [3] = read-out: sulfotransferase 2A1 (SULT2A1), SULT2A1 (gene 6822); experiment: LTEA_HepaRG_SULT2A1: Life Technologies and Expression Analysis (LTEA) Assay for sulfotransferase 2A1 (SULT2A1) using HepaRG (AID 2283531)
# How it was run: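 Transcript levels of SULT2A1, quantified by qRT-PCR and normalized to three housekeeping genes, serve as the readout. Human HepaRG cultures receive test chemicals for 48 h at up to 100 uM in half-log steps, with 0.5% DMSO vehicle.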
# [4] = read-out: Transforming Growth Factor (TGFA), TGFA (gene 7039); experiment: LTEA_HepaRG_TGFA: Life Technologies and Expression Analysis (LTEA) Assay for Transforming Growth Factor (TGFA) using HepaRG (AID 2283532)
# How it was run: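 Differentiated HepaRG cells exposed 48 hours in serum-free induction medium, 0.5% DMSO vehicle, 8-point half-log series from 100 uM, in duplicate. TGFA mRNA by TaqMan qRT-PCR, normalised to ACTB, GAPDH, POLR2A; bidirectional fit versus DMSO.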
# [5] = read-out: Transforming Growth Factor (TGFB1), TGFB1 (gene 7040); experiment: LTEA_HepaRG_TGFB1: Life Technologies and Expression Analysis (LTEA) Assay for Transforming Growth Factor (TGFB1) Transporter using HepaRG (AID 2283533)
# How it was run: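 HepaRG, 48 h post-plating, switched to serum-free induction medium; chemicals 100 uM top, half-log, 8 pts, 0.5% DMSO, dup; 48 h exposure; RNA → Fluidigm TaqMan qRT-PCR; norm ACTB/GAPDH/POLR2A; bidirectional fit vs DMSO.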
# TIMP1, TIMP1 (gene 7076) = experiment: LTEA_HepaRG_TIMP1: Life Technologies and Expression Analysis (LTEA) Assay for TIMP1 using HepaRG (AID 2283534);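 note: TaqMan qRT-PCR signal normalized to ACTB GAPDH and POLR2A housekeeping genes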
# How it was run: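 Readout is TIMP1 mRNA level measured by qRT-PCR and normalized to three housekeeping genes. Human HepaRG cells were treated for 48 h in duplicate at eight concentrations up to 100 uM (0.5% DMSO); gain or loss fitted against DMSO.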
# [6] = read-out: Tumor necrosis factor receptor 1 (TNFRSF1A), TNFRSF1A (gene 7132); experiment: LTEA_HepaRG_TNFRSF1A: Life Technologies and Expression Analysis (LTEA) Assay for Tumor necrosis factor receptor 1 (TNFRSF1A) using HepaRG (AID 2283535)
# How it was run: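 Read-out is TNFRSF1A transcript level by TaqMan qRT-PCR, normalized to three housekeeping genes, scored as gain or loss of signal versus 0.5% DMSO. Human HepaRG cells received test chemicals for 48 h at up to 100 uM (half-log series).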
# [7] = read-out: Thyroid Hormone Responsive (THRSP), THRSP (gene 7069); experiment: LTEA_HepaRG_THRSP: Life Technologies and Expression Analysis (LTEA) Assay for Thyroid Hormone Responsive (THRSP) using HepaRG (AID 2283536)
# How it was run: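 Differentiated HepaRG cells treated 48 h in serum-free induction medium with 8 half-log concentrations up to 100 uM (0.5% DMSO), duplicates. THRSP mRNA by TaqMan qRT-PCR normalised to ACTB, GAPDH, POLR2A; bidirectional fit versus DMSO.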
# [8] = read-out: Cellular tumor antigen p53 (Homo sapiens) (UniProt P04637); experiment: LTEA_HepaRG_TP53: Life Technologies and Expression Analysis (LTEA) Assay for Tumor Protein P53 (TP53) using HepaRG (AID 2283537)
# How it was run: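 Differentiated HepaRG cells in serum-free induction medium exposed 48 h in duplicate to 8 half-log concentrations, top 100 uM, 0.5% DMSO. TP53 mRNA by TaqMan qRT-PCR (Fluidigm), normalized to ACTB, GAPDH, POLR2A; fitted bidirectionally versus DMSO.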
# [9] = read-out: UDP glucuronosyltransferase (UGT1A1), UGT1A1 (gene 54658); experiment: LTEA_HepaRG_UGT1A1: Life Technologies and Expression Analysis (LTEA) Assay for UDP glucuronosyltransferase (UGT1A1) using HepaRG (AID 2283538)
# How it was run: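 Human liver HepaRG cultures receive test chemical for 48 h, up to 100 uM in 0.5% DMSO, with phenobarbital induction controls. UGT1A1 mRNA is measured by qRT-PCR and normalized to ACTB, GAPDH and POLR2A.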
# Chain of Cellular tumor antigen p53 (Homo sapiens) (P04637 whole entry, looked up): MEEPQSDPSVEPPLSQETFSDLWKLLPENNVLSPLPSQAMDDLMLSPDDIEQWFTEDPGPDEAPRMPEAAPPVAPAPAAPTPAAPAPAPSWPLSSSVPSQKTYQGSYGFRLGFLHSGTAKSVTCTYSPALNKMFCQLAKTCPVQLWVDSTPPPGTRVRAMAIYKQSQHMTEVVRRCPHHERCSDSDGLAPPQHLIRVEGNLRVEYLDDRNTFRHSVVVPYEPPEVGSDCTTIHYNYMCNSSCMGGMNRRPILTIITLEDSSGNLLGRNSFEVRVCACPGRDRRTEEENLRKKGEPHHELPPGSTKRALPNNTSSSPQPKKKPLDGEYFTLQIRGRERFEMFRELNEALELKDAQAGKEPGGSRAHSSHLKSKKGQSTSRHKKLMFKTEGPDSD
# Chain of Signal transducer and activator of transcription 3 (Homo sapiens) (P40763 whole entry, looked up): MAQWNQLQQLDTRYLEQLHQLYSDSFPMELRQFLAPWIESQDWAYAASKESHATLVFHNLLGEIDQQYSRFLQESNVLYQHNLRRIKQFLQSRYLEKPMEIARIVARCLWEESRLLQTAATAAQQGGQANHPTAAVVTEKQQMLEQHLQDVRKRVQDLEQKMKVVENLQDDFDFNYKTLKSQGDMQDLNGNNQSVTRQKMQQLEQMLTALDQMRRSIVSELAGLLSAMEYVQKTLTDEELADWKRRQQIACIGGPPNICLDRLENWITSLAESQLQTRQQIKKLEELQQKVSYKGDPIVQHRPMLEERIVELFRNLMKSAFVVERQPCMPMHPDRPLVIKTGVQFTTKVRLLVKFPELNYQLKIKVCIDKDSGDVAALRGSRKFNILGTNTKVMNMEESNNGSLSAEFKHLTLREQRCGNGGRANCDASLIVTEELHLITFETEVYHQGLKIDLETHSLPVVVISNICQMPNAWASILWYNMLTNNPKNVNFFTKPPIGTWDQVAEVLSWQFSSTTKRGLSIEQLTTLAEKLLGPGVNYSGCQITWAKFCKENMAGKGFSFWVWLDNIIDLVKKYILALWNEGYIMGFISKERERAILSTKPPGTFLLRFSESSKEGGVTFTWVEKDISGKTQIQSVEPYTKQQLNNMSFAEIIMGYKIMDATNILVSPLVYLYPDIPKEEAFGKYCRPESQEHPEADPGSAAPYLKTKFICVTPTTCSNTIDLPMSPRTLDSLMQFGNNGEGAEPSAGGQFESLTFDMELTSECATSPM
SMILES,outcome [1],AC50 [2],outcome [3],outcome [4],outcome [5],"outcome (TIMP1, TIMP1 (gene 7076))",outcome [6],outcome [7],outcome [8],AC50 [9],outcome [2],outcome [9],AC50 [7],AC50 [3],AC50 [4],AC50 [5]
Nc1ccc(Nc2ccccc2)cc1,inactive,35.4 µM (active),inactive,inactive,inactive,inactive,inactive,inactive,inactive,50 µM (active),–,–,–,–,–,–
COC(=O)c1ccccc1O,inactive,–,inactive,inactive,inactive,inactive,inactive,inactive,inactive,–,inactive,inactive,–,–,–,–
CC(C)c1cccc(C(C)C)c1N1C(=O)c2ccc(O)cc2C1=O,inactive,–,inactive,inactive,inactive,inactive,inactive,–,inactive,10.8 µM (active),inactive,–,90.2 µM (active),–,–,–
CCCCCCCCCCCCc1ccccc1,inactive,–,inactive,inactive,inactive,inactive,inactive,inactive,inactive,–,inactive,inactive,–,–,–,–
CC[C@H]1OC(=O)[C@H](C)[C@@H](O[C@H]2C[C@@](C)(OC)[C@@H](O)[C@H](C)O2)[C@H](C)[C@@H](O[C@@H]2O[C@H](C)C[C@H](N(C)C)[C@H]2O)[C@](C)(O)C[C@@H](C)C(=O)[C@H](C)[C@@H](O)[C@]1(C)O,inactive,–,inactive,inactive,inactive,inactive,inactive,inactive,inactive,8.69 µM (active),inactive,–,–,–,–,–
CCC(C)(C)C(=O)O[C@H]1C[C@@H](C)C=C2C=C[C@H](C)[C@H](CC[C@@H]3C[C@@H](O)CC(=O)O3)[C@H]21,inactive,–,inactive,inactive,inactive,inactive,inactive,–,inactive,–,inactive,inactive,25.4 µM (active),–,–,–
CN(C)c1ccc(Cc2ccc(N(C)C)cc2)cc1,inactive,–,inactive,inactive,inactive,inactive,inactive,–,inactive,11.5 µM (active),inactive,–,19.5 µM (active),–,–,–
Cn1c(=O)cc(Oc2ccc(F)cc2F)c2cnc(NCC(C)(C)O)nc21,inactive,–,inactive,inactive,inactive,–,inactive,inactive,inactive,–,inactive,inactive,–,–,–,–
CC(C)CCCCCCCOC(=O)CCCCC(=O)OCCCCCCCC(C)C,inactive,–,inactive,inactive,inactive,inactive,inactive,inactive,inactive,–,inactive,inactive,–,–,–,–
COc1cccc(-c2ccc(/C=C\CN3CCCCCC3)cc2Cl)c1,–,74.6 µM (active),–,–,–,inactive,inactive,inactive,inactive,83.4 µM (active),–,–,–,83.2 µM (active),74.4 µM (active),87.3 µM (active)
CC(=O)OCCC(C)C,–,–,inactive,inactive,inactive,inactive,inactive,inactive,inactive,–,inactive,inactive,–,–,–,–
Nc1nc2ncc(CNc3ccc(C(=O)N[C@@H](CCC(=O)O)C(=O)O)cc3)nc2c(=O)[nH]1,–,–,inactive,inactive,inactive,inactive,inactive,inactive,inactive,–,inactive,inactive,–,–,–,–
CC(C)CC(C)(O)C#CC(C)(O)CC(C)C (configuration not stated),inactive,–,inactive,inactive,inactive,–,inactive,inactive,inactive,–,inactive,inactive,–,–,–,–
CC[C@H]1CC[C@H](NCc2cc3c(cc2OC)[C@H]2C[C@H]2C(=O)N3C)[C@H](c2ccccc2)N1,–,–,–,inactive,inactive,inactive,inactive,–,inactive,19 µM (active),inactive,–,29.3 µM (active),50 µM (active),–,–
COC(=O)c1c(Cl)c(Cl)c(C(=O)OC)c(Cl)c1Cl,inactive,–,inactive,inactive,inactive,–,inactive,inactive,inactive,–,inactive,inactive,–,–,–,–
CCOC(=O)CC(CC(=O)OCC)(OC(C)=O)C(=O)OCC,inactive,–,inactive,inactive,inactive,–,inactive,inactive,inactive,–,inactive,inactive,–,–,–,–
Cc1c(-c2cccnc2)c2ccccc2n1CCCCC(=O)O,–,–,inactive,inactive,inactive,inactive,inactive,inactive,inactive,–,inactive,inactive,–,–,–,–
Cc1ccc(C)c(O)c1,inactive,–,inactive,inactive,inactive,–,inactive,inactive,inactive,–,inactive,inactive,–,–,–,–
O=C(O)CCN(C1(C(=O)NO)CCCC1)S(=O)(=O)c1ccc(Oc2ccc(F)cc2)cc1,inactive,–,inactive,inactive,inactive,–,inactive,inactive,inactive,–,inactive,inactive,–,–,–,–
COc1ccc(-n2nc(C(F)F)cc2-c2ccc(S(C)=O)cc2)cc1 (configuration not stated),–,–,inactive,inactive,inactive,inactive,inactive,inactive,inactive,39.6 µM (active),inactive,–,–,–,–,–
Cc1ccc(O)cc1,inactive,–,inactive,inactive,inactive,–,inactive,inactive,inactive,–,inactive,inactive,–,–,–,–
